Screens as filed in PubChem.
Only a selection was taken, and hits are over-represented in it overall.
C diff growth: C. difficile growth inhibition. Clostridium difficile clinical isolate growth, OD600, 24 h; hits give low values. growth activity, negative = inhibition, % at 16 µg/mL (by protocol). hit rate 0.25% among 86,000;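 active = mean growth activity at or below -80% and every replicate also at or below -80%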;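 note: 0% = DMSO wells and -100% = levofloxacin 16 µg/mL wells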
Numbers without * were called inactive; ! = not active in a repeat.

Screening C[C@H]1CN([C@@H](C)CO)C(=O)c2cc(C#CC3CCCC3)cnc2O[C@H]1CN(C)C(=O)Nc1ccccc1 returned C diff growth 1.
Screening CCCN(C)C[C@H]1OCCCC[C@H](C)Oc2ccc(NC(=O)Nc3ccc(C(F)(F)F)cc3)cc2C(=O)N([C@@H](C)CO)C[C@H]1C returned C diff growth -31.
Screening O=C(C[C@H]1CC[C@@H]2[C@H](COC[C@@H](O)CN2C(=O)Nc2ccc(Cl)c(Cl)c2)O1)NC1CCC1 returned C diff growth 48.
For O=C(C1CCOCC1)N1C[C@H]2[C@@H](c3ccccc31)[C@H](CO)N2C(=O)Cc1ccccc1 the results were C diff growth 8.
`C[C@H](CO)N1C[C@H](C)[C@H](CN(C)Cc2ccc3c(c2)OCO3)OCCCC[C@H](C)Oc2ccc(NC(=O)Nc3ccc(C(F)(F)F)cc3)cc2C1=O` gave C diff growth -57.
For O=C(NCC[C@H]1CC[C@@H](NC(=O)C2CC2)[C@H](CO)O1)Nc1ccc(Cl)cc1 the results were C diff growth 0.
`C[C@@H]1CN([C@H](C)CO)C(=O)c2cc(NC(=O)Nc3ccc(C(F)(F)F)cc3)ccc2O[C@@H](C)CCCCO[C@@H]1CN(C)CC1CCCCC1` gave C diff growth -63.
`O=C(Nc1cccc(F)c1)N1CCCCN2[C@H](C1)[C@@H](c1ccc(-c3ccncc3)cc1)[C@@H]2CO` gave C diff growth -7.
Screening COc1ccc(C#Cc2ccc3c(c2)[C@H]2[C@H](CCN2C(=O)c2ccncc2)[C@@H](CO)N3)cc1 returned C diff growth 8.
COc1ccc(-c2ccc3c(c2)[C@H]2[C@H](CCN2S(=O)(=O)c2ccc(OC)cc2)[C@H](CO)N3)cc1 was read as C diff growth -4.
For N#Cc1ccc(-c2ccc3c(c2)[C@@H]2[C@@H](CCN2Cc2cncnc2)[C@@H](CO)N3)cc1 the results were C diff growth -13.
CO[C@H]1CN(C)C(=O)c2ccc(NC(=O)Nc3ccc(Cl)c(Cl)c3)cc2OC[C@H](C)NC[C@H]1C was read as C diff growth -97*.
Fc1cccc(-c2ccc([C@@H]3[C@@H]4CN(Cc5nccs5)C[C@H]3N4)cc2)c1 was read as C diff growth 64.
CC(C)(O)C#Cc1ccc([C@@H]2[C@@H](CO)N3CCCCN(Cc4ccccc4F)C[C@@H]23)cc1 was read as C diff growth 6.
Screening Fc1cccc(CN2[C@@H]3CNC[C@H]2C3c2ccc(-c3cccc(F)c3)cc2)c1 (some centres undefined) returned C diff growth -99*!.
Screening CO[C@@H]1CN(C)C(=O)c2ccc(NC(=O)Nc3cc(Cl)cc(Cl)c3)cc2OC[C@H](C)NC[C@@H]1C returned C diff growth -100*.
Screening CCCNC(=O)N1CC2(C1)CN(C(=O)CC)[C@@H](CO)c1[nH]c3cc(OC)ccc3c12 returned C diff growth 0.
For Cc1ccccc1-c1ccc(C2[C@@H]3CN(S(=O)(=O)c4ccccc4C)C[C@H]2N3)cc1 (some centres undefined) the results were C diff growth -98*!.
`Cc1ccc(-c2cnc3c(c2)C(=O)N([C@@H](C)CO)C[C@H](C)[C@H](CN(C)S(C)(=O)=O)O3)cc1` gave C diff growth 1.
For COc1ccc2c3c([nH]c2c1)[C@@H](CO)N(C(=O)c1cccc(F)c1)CC31CCN(C(C)=O)CC1 the results were C diff growth 1.
C[C@H](O)C#Cc1cnc2c(c1)C(=O)N([C@H](C)CO)C[C@@H](C)[C@H](CN(C)C(=O)CC1CC1)O2 was read as C diff growth -3.
`CCNC(=O)[C@H]1[C@H](CO)[C@H]2Cn3c(ccc(-c4ccc(F)cc4)c3=O)[C@@H]1N2Cc1ccccc1F` gave C diff growth 2.
Screening CN(C)C(=O)c1cccc(-c2ccc(C3[C@@H]4CN(Cc5cncnc5)C[C@H]3N4)cc2)c1 (some centres undefined) returned C diff growth -4.
For C[C@@H]1CN([C@@H](C)CO)C(=O)c2cc(NC(=O)CCCN(C)C)ccc2O[C@@H](C)CCCCO[C@@H]1CN(C)S(=O)(=O)c1cn(C)cn1 the results were C diff growth -9.
`O=C(Nc1cc(F)ccc1F)N1CCCCN2[C@@H](CO)[C@@H](c3ccc(C4=CCCCC4)cc3)[C@@H]2C1` gave C diff growth -95*.
`O=C(C[C@@H]1CC[C@H]2[C@@H](COC[C@H](O)CN2C(=O)Nc2ccc(C(F)(F)F)cc2)O1)NC1Cc2ccccc2C1` gave C diff growth -8.
For CC(C)CC#Cc1ccc2c(c1)O[C@H](CN(C)C(=O)Cc1cccnc1)[C@@H](C)CN([C@H](C)CO)S2(=O)=O the results were C diff growth 1.
Screening COc1ccccc1C#Cc1ccc2c(c1)[C@H]1[C@H](CCN1C(=O)c1ccncc1)[C@H](CO)N2 returned C diff growth -100*.
C[C@@H]1CN([C@H](C)CO)C(=O)c2cccc(NC(=O)Nc3ccc(C(F)(F)F)cc3)c2O[C@H]1CN(C)Cc1ccccc1 was read as C diff growth 11.
Screening CNC(=O)C[C@@H]1CC[C@@H]2[C@H](COC[C@H](O)CN2C(=O)Nc2ccc(Cl)c(Cl)c2)O1 returned C diff growth -12.
